The campaign covered roughly 300,000 compounds. About 37,000 (12%) were called active. Shown is part of a subset that was picked to be rich in actives. Values without a mark were called inactive. Rule as the data show it: active = max response mostly above about 13% (no sharp cut-off); inactive = mostly below about 14%.
assay: Cycloheximide Counterscreen for Small Molecule Inhibitors of Shiga Toxin; settings: cell reporter, cycloheximide protein synthesis inhibition counterscreen; hits give high values; also: read at 38.3 µM for the half of the compounds with a filed dose; 0% is about no effect

Structure (SMILES) | max response
O=C(Nn1c(SCc2ccc([N+](=O)[O-])cc2)nc2ccccc2c1=O)c1ccc(F)cc1 | 116% (active)
O=C1C(=O)N(CCN2CCOCC2)C(c2cccc(Cl)c2)/C1=C(/O)c1ccc2c(c1)OCO2 (stereo unspecified) | 1.71%
Cc1ccc(/C=C2\CCn3c2nc2cc(C(=O)O)ccc2c3=O)c(C)c1 | 8.18%
COc1cccc(NC(=O)c2cc(S(=O)(=O)N3CCc4ccccc43)cn2C)c1 | -2.59%
N=c1c2c(-c3ccccc3)c(-c3ccccc3)n(Cc3ccccc3)c2ncn1CCCO | -6.29%
Cc1cc(C)cc(C(=O)NC(CC(N)=O)c2ccc(N3CCC(N4CCCCC4)CC3)c([N+](=O)[O-])c2)c1 (stereo unspecified) | -1.84%
O=C(Nc1ccc(F)c(Cl)c1)C1CCN(S(=O)(=O)c2cccnc2)CC1 | -6.06%
COc1ccc(C(=O)Nc2nc(-c3ccc(S(=O)(=O)N4CCOCC4)cc3)cs2)cc1 | 0.36%
S=c1[nH]nc(-c2ccco2)n1/N=C/c1ccc(Br)s1 | 1.13%
O=C(O)CCC(=O)O | 7.04%
Cc1nn(C)cc1S(=O)(=O)N1CCN(c2ccc(F)cc2)CC1 | 11.1%
CCc1cccc(NC(=O)CCNS(=O)(=O)c2cccc3nonc23)c1 | -2.33%
Cc1cccc(-n2c(SCC(=O)Nc3cccc(S(=O)(=O)NC4=NCCCCC4)c3)nc3ccccc3c2=O)c1C | -4.44%
COC(=O)c1cc(NC2c3ccccc3C(=O)N2c2ccc(Cl)cn2)cc(C(=O)OC)c1 (stereo unspecified) | 13.7% (active)
CN(C)CCCn1c(=O)n(Cc2ccccc2)c(=O)c2c3c(sc21)CCCCC3 | -4.51%
CSc1cccc(NC(=O)CN2C(=O)COc3ccc(S(=O)(=O)N4CCOCC4)cc32)c1 | -0.43%
CC(=O)c1c(C)[nH]c(C(=O)OCC(=O)Nc2cc(S(=O)(=O)N3CCCCC3)ccc2C)c1C | -1.55%
CCCOc1ccc(NC(=O)C2CCCNC2=O)cc1 (stereo unspecified) | 16.5%
Cc1ccc(NC(=O)c2cccnc2C(=O)Nc2ccc(C)cc2)cc1 | -2.58%
Cc1cc2[nH]ncc2cc1NC(=S)NC(=O)c1ccccc1 | 16.5% (active)
COc1ccc(NC(=O)C2=CC(c3ccc(OC)c(OC)c3)=NS(=O)(=O)N2C)cc1 | -6.05%
CN(Cc1ccccc1)C(=O)COc1ccccc1 | 41.1% (active)
CSc1cccc(NC(=O)C2CCCN2S(=O)(=O)c2ccc3c(c2)CCC(=O)N3)c1 (stereo unspecified) | 25.7% (active)
CC(C)NC(=O)/C(C#N)=C\c1ccc(N(C)C)c(Br)c1 | 27.9% (active)
Cc1cc(Cl)c(S(=O)(=O)Nc2ccc3c(c2)OCCO3)cc1OCC(N)=O | 40.8% (active)
CNC(=O)c1[nH]cnc1C(=O)N[C@@H](CC(C)C)C(=O)OC(C)(C)C | -1.12%

Structure (SMILES) | max response
O=[N+]([O-])c1cc([N+](=O)[O-])c2cccnc2c1O | 5.27%
CC(NC(=O)CNC(=O)Cc1cccc2ccccc12)c1ccc(S(N)(=O)=O)cc1 (stereo unspecified) | 4.99%
Cc1nonc1NC(=O)c1ccccc1Br | 6.09%
CC(=O)[C@@]12O[C@@H]1C[C@H]1[C@@H]3CC[C@H]4C[C@@H](O)CC[C@]4(C)[C@H]3CC[C@@]12C | -5.5%
O=C(NCc1ccco1)C(=O)c1cn(CC(=O)N2CCCCCC2)c2ccccc12 | 2.39%
Cc1ccccc1OC/C(O)=C(\C#N)c1nc2ccccc2[nH]1 | 0.892%
Cc1ccc(S(=O)(=O)Nc2nc(N)n(-c3ccccc3)n2)cc1 | -2.82%
COc1ccc(C2CC(c3cccs3)=Nc3ccccc3S2)cc1OC (stereo unspecified) | 30.8% (active)
Cc1cccc(NC(=O)CCn2c(=O)oc3ccccc32)c1 | -4.29%
CC1CN(C(=S)Nc2ccc(Br)cc2Cl)CC(C)O1 (stereo unspecified) | 0.924%
CCOC(=O)c1ccc(NC(=O)c2cccnc2)cc1 | 38.1% (active)
CCOC(=O)CSc1nc2ccc(C)cc2[nH]1 | 17% (active)
CCCCn1c(=O)c(CCC(=O)OCC(=O)Nc2ccc(C)c(Cl)c2)nc2ccccc21 | -1.67%
Fc1cccc2ncnc(OCc3ccccc3)c12 | 6.13%
CCc1ccc(C2C(C#N)=C(N)N(N3CCOCC3)C3=C2C(=O)CC(C)(C)C3)s1 (stereo unspecified) | -4.64%
COc1ccc(C23NCCN2C(=O)c2ccccc23)cc1 (stereo unspecified) | -7.41%
COc1ccc(S(=O)(=O)/N=C2\C=C(NS(=O)(=O)c3ccccc3)C(=O)c3ccccc32)cc1 | 13.7%
O=C(Nc1ccc2nc3n(c(=O)c2c1)CCCCC3)c1ccccc1Cl | 23% (active)
COc1ccc(-c2cn3ccsc3n2)cc1 | 42.7% (active)
CCC(C)(C)n1nnnc1CN1CCN(c2nc3ccc(C)cc3cc2C#N)CC1 | -1.82%
Cc1cccc(C)c1NC(=S)N(Cc1cccnc1)Cc1ccccc1Cl | -3.98%
O=C1NC(c2ccncc2)Nc2sc3c(c21)CCCC3 (stereo unspecified) | 26.5% (active)
Cc1ccc2c(C)c(C(=O)N(C)Cc3ccncn3)oc2c1C | -3.14%
COc1ccc(CCNC(=O)C(=O)NCC2OCCN2S(=O)(=O)c2ccc(OC)c(C)c2)cc1 (stereo unspecified) | 0.773%
COc1ccc(CCNC(=O)C2CCCN2C(=O)Nc2ccccc2)cc1OC (stereo unspecified) | -1.21%
COc1ccccc1Nc1ncc(C(C)=O)c(C)n1 | 17% (active)

Structure (SMILES) | max response
Cc1cccc(N2C(=O)c3cccnc3C2=O)c1 | 7.77%
Cc1ccc(S(=O)(=O)/N=S(\C)C(C)C)cc1 (stereo unspecified) | -5.61%
CC(C)(C)[Si](OCC[C@@H]1C[C@@]1(C)[C@@H](NP(=O)(c1ccccc1)c1ccccc1)c1ccccc1)(c1ccccc1)c1ccccc1 | -2.22%
O=C(CNC(=O)OCc1ccccc1)Oc1cc2oc(=O)cc(-c3ccccc3)c2cc1Cl | 7.2%
CCCOc1ccc(/C(O)=C2/C(=O)C(=O)N(CCN(C)C)C2c2ccc(OC)c(OC)c2)cc1 (stereo unspecified) | 5.75%
CNC(=O)CN1C(=O)NC(c2ccccc2)(c2ccccc2)C1=O | -2.25%
Cc1ccc(F)c(NC(=O)CCc2ccccc2)c1 | 33% (active)
Cc1cc(-c2n[nH]c(=S)n2-c2ccc(C)c(C)c2)no1 | 10.2%
C/C(=N\NC(=O)Cc1ccc(F)cc1)c1ccc(F)cc1 | -1.95%
CC(C)Nc1nnc(SCC(=O)/C=C2\N(C)c3ccccc3C2(C)C)s1 | 5.97%
COc1ccc(OC)c2[nH]c(=O)c(CCNC(=O)C(=O)c3c[nH]c4ccccc34)cc12 | -1.63%
COc1ccc2c(C)c(CCC(=O)NC3CC3)c(=O)oc2c1C | 9.57%
CC1(C)c2[nH]c3ccccc3c2C[C@H]2C(=O)N(N)CC(=O)N21 | -5.11%
CCc1nnc(NC(=O)CCCSc2nc3ccccc3[nH]2)s1 | -1.42%
CC(C)c1ccc(/C=C/C(=O)NNC(=O)c2cccnc2)cc1 | 10.9%
CCCN1C(=O)C(Cc2nc3ccccc3c(=O)n2-c2ccccc2)c2cc(C)ccc21 (stereo unspecified) | -6.23%
CN(C)c1ccc(/C=C/C(=O)c2ccc(O)cc2)cc1[N+](=O)[O-] | 61.3% (active)
CCc1ccc(C2N3CC4([N+](=O)[O-])CN2CC([N+](=O)[O-])(C3)C4(C)C)cc1 (stereo unspecified) | -2.16%
O=C(C1=C(O)C(=O)N(CCOCCO)C1c1ccccn1)c1cccs1 (stereo unspecified) | 15.5% (active)
CN(C)CCCn1c(SCc2ccc(Cl)cc2)nnc1-c1ccncc1 | -2.48%
COc1ccc(OC)c(CNC(=O)c2cc(=O)[nH]c3ccc(S(=O)(=O)N4CCCC4)cc23)c1 | 11.5%
Brc1ccc(CSc2ccc(-c3ccco3)nn2)cc1 | 28.4% (active)
O=C(CCCCCn1c(=S)[nH]c2cc3c(cc2c1=O)OCO3)N1CCN(c2ccc(F)cc2)CC1 | 10.7%
CN(C(=O)CCN1C(=O)/C(=C/c2ccccc2F)SC1=S)C1CCS(=O)(=O)C1 (stereo unspecified) | 4.42%
Cc1ccc2c(CSc3nncs3)cc(=O)oc2c1 | 26.8% (active)
Cc1noc(C)c1CSCC(=O)N(CCC(C)C)c1c(N)n(Cc2ccccc2)c(=O)[nH]c1=O | -1.36%

Structure (SMILES) | max response
OCCNCCOc1ccc(Cl)c(Cl)c1 | -2.06%
CC(Cc1cccs1)N(Cc1ccc(Cl)cc1)C(=O)c1ccncc1 (stereo unspecified) | -4.21%
CC[C@]1(O)CC2CN(CCc3c([nH]c4ccccc34)[C@@](C(=O)OC)(c3cc4c(cc3OC)N(C=O)[C@H]3[C@@](O)(C(=O)OC)[C@H](OC(C)=O)[C@]5(CC)C=CCN6CC[C@]43[C@@H]65)C2)C1 (stereo partly specified) | -6.26%
CC(=O)Nc1cccc(NC(=O)CSc2nccn2Cc2ccc(F)cc2)c1 | -0.128%
NS(=O)(=O)c1ccc(NC(=O)COC(=O)CCc2c[nH]c3ccccc23)cc1 | -3.16%
Cc1cc(=O)oc2cc(NC(=O)C3CC(=O)N(Cc4ccccc4)C3)ccc12 (stereo unspecified) | 5.63%
Cn1c(SCC(=O)N2CCCc3ccccc32)nc2ccccc2c1=O | -3.04%
CN(C)S(=O)(=O)Oc1ccccc1C(=O)Nc1ccccc1Cl | -4.26%
Cc1cccc(N2C(=O)c3ccc(C(=O)Nc4cccc(C(=O)O)c4)cc3C2=O)c1 | 10.2%
CC(=O)N1CC(=O)N(CC(=O)Nc2ccc(Br)cc2)C1=S | -5.45%
CC(=O)N1CCC(N(C(=O)Nc2ccc(Cl)cc2)C(C)C)CC1 | 9.65% (active)
Cc1n[nH]c(=O)c2c1nnn2Cc1ccc(F)cc1 | -2.69%
Cc1ccc(-c2noc(CSc3nnc(-c4ccccc4)n3C)n2)cc1 | -0.58%
COc1ccc(OCC(=O)N2CCN(C(=O)c3cccs3)CC2)cc1 | -2.3%
O=C1CCC(CCC(=O)N2CCCC(C(=O)c3ccc(Cl)cc3)C2)=NN1 (stereo unspecified) | 8.2%
CCCCCCC(=O)Nc1nc(C)c(-c2csc(Nc3cccc(OC)c3)n2)s1 | -1.06%
CC#CC[N+](C)(C)CCCCCC | 0.922%
O=C(Nc1cccnc1)c1ccc(Cl)cc1[N+](=O)[O-] | -1.02%
CC(C)C(=O)NCc1cc(-c2ccc(Cl)cc2)no1 | 8.48%
O=C(CSc1nc2ccccc2o1)N1c2ccccc2Sc2ccc(Cl)cc21 | -1.63%
N=C1C(c2nc3ccccc3s2)=C(O)CN1NC(=O)c1ccc([N+](=O)[O-])cc1 | 38.2% (active)
COc1ccc(-c2nc(CN3CCN(c4ncccn4)CC3)c(C)o2)cc1C | -2.33%
CN1CCN(S(=O)(=O)c2ccc(NC(=S)NC(=O)C3CC3)cc2)CC1 | 1.23%

From PubChem BioAssay AID2314 (National Center for Advancing Translational Sciences (NCATS), 2010)
